Mcl1 Noxa PPI: disrupts binding of human Mcl-1 to Noxa peptide. Q07820. TR-FRET Mcl-1/Noxa peptide binding, 2 h. hit rate 1.5% among 220,000. AID 1022. inhibition, % at 21.7 µM;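 active = compounds that cut the protein-peptide binding signal by more than 50% relative to plate controls in a single-dose test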;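 note: His-tagged Mcl-1 with rhodamine Noxa BH3 peptide and terbium anti-His antibody; 0% = Mcl-1 plus Noxa peptide wells and 100% = peptide-only wells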
Mcl1-Bid inh: Mcl-1/Bid interaction inhibition; Q07820; TR-FRET Mcl-1/Bid-Dy647 peptide binding, 1536-well; inhibition, % at 21.7 µM; hit rate 0.97% among 220,000; AID 1021;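 active = compounds that cut the binding signal by more than half at the single screening dose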;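 note: His-tagged Mcl-1 with europium anti-His antibody binding Bid BH3 peptide; 0% = Mcl-1 plus peptide wells and 100% = peptide-only wells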
Bim-Mcl-1: inhibitors of Bim-Mcl-1 interaction, human. Q07820. Bead-based flow cytometry, Bim peptide-Mcl-1 binding. inhibition, % at 10 µM. hit rate 0.1% among 190,000; in the data active = inhibition above about 40%;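 note: 0% = no compound tracer wells and 100% = peptide blocker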
p47phox inh: p47phox (human) inhibition | P14598 | p47phox/p22phox peptide binding, fluorescence polarization, 2 h | inhibition, % at 24.7 µM | hit rate 0.53% among 220,000 | AID 1274;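 active = inhibition above about 30%, limit read from the data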;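 note: 0% = p47phox with labelled peptide and 100% = labelled peptide alone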
Target sequence (P14598 whole entry, looked up): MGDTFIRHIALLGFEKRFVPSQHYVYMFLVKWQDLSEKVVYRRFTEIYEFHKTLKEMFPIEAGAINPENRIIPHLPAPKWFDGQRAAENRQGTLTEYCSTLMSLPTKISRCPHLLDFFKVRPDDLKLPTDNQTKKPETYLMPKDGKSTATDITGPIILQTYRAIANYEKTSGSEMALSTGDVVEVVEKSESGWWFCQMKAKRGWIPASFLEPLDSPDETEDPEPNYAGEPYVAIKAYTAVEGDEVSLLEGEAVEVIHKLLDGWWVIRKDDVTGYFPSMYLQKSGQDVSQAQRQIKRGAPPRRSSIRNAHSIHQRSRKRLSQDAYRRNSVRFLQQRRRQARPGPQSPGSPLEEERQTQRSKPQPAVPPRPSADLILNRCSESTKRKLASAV
14-3-3 Bad inh: disrupts binding of bovine 14-3-3 zeta to phospho-Bad peptide | AID 781 | hit rate 0.71% among 220,000 | TR-FRET 14-3-3zeta/Dy647-pBad peptide displacement, 1 h | P63103 | inhibition, % at 21.7 µM;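 active = inhibition above about 70%, limit read from the data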;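 note: 0% = full 14-3-3 plus peptide FRET controls and 100% = background without 14-3-3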
Target sequence (P63103 whole entry, looked up): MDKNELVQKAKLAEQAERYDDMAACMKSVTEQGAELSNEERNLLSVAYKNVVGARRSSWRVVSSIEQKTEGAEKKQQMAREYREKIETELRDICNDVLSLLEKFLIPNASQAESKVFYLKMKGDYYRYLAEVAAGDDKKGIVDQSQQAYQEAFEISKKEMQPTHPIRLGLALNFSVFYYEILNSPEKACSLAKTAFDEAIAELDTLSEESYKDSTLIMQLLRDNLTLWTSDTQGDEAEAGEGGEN
Calpain2 inh: calpain II (pig) inhibition | purified calpain II, fluorogenic peptide substrate, 30 min | inhibition, % at 16 µM | hit rate 0.37% among 220,000;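 active = inhibition above about 50%, limit read from the data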
* = called active by the depositor; i = inactive; · = no result given; [ ] = remark or other dose. Shown are actives, neighbours in structure and some others; about 3.4% of the full set was active somewhere.

SMILES | Mcl1 Noxa PPI | Mcl1-Bid inh | Bim-Mcl-1 | p47phox inh | 14-3-3 Bad inh | Calpain2 inh
C=CCn1c(=NC(=O)c2ccc(S(=O)(=O)N3CCc4ccccc4C3)cc2)sc2cc(S(N)(=O)=O)ccc21 | -146 | 46 | -6 | -12 | 30 | -167
CCN1CCCc2cc(CN(CCN3CCOCC3)C(=S)Nc3cccc(C)c3)ccc21 | 64* | -98 | -2 | -16 | 12 | -16
O=C(NCCNC1CCN(Cc2ccccc2)CC1)c1cccs1 | 7 | 8 | -1 | -2 | 71* | -90
[O-]/C(=C(\C(=S)Nc1cccc2ccccc12)[n+]1ccccc1)c1cccs1 | 24 | -50 | 3 | -18 | 84* | -39
Oc1c(C(c2ccccc2Cl)N2CCCC2)ccc2cccnc12 (stereo unspecified) | 28 | -3 | 0 | -14 | 9 | 29
Cc1c(Br)c(=O)oc2c(Br)c(O)c(O)cc12 | 64* | -112 | 8 | 1 | 8 | -121
Cc1c2cnn(-c3ccccc3)c(=O)c2c(C)n1CCCC(=O)NCCN1CCN(C)CC1 | 21 | -111 | · | 8 | -3 | -17
O=C(Nc1ccc(-c2nc3ccc(NC(=O)c4cccs4)cc3[nH]2)cc1)c1cccs1 | 65* | 84* | -11 | -15 | 82*[fluorescence artefact?] | i
COc1ccc(NC(=O)CN(C)C(C)C(=O)N2CCCCC2)cc1 (stereo unspecified) | 24 | 56* | -3 | -1 | 66 | -4
Fc1ccc(Nc2nc(-c3ccncc3)cs2)cc1 | 51* | -10 | -2 | -7 | -7 | -17
COc1ccc(S(=O)(=O)N(CC(=O)NCc2cccnc2)c2ccc(F)cc2)cc1OC | 24 | 8 | 0 | -4 | 10 | 16
COCCn1nnnc1C(c1ccc(O)c(OC)c1)N1CCc2ccccc2C1 (stereo unspecified) | 77* | -10 | -1 | 12 | 45 | 7
COc1cc2c(cc1OC)C(c1cccs1)N(C(=S)NC(C)C)CC2 (stereo unspecified) | 23 | -42 | 0 | -15 | -19 | -35
O=C(C1CCCN(CCCc2ccccc2)C1)N1CCCCCC1 (stereo unspecified) | 5 | 9 | -3 | 1 | 3 | -3
COc1ccc(NC(=O)CSc2ccc3c4c(cccc24)C(=O)c2ccccc2-3)cc1 | 18 | 45 | -2 | -51 | 28 | -57
O=C(c1ccco1)[C@@H]1[C@@H]2C(=O)N(c3ccc(F)cc3)C(=O)[C@@H]2[C@H]2C=Cc3ccccc3N21 | 73* | 24 | 5 | 17 | 89*[fluorescence artefact?] | -64
CN(C)CCNC(=O)/C=C/c1cn(-c2ccccc2)nc1-c1cc2ccccc2oc1=O | -7 | -17 | -4 | -9 | -14 | -77
CCC(=O)OCCNc1cc(SCCC(=O)OC)c2nonc2c1[N+](=O)[O-] | 15 | -4 | -1 | -5 | 6 | 30
CSc1nc(N(C)C)c2ccccc2n1 | 1 | -21 | 1 | -4 | -4 | -1
c1ccc2c(c1)oc1c(N3CCOCC3)ncnc12 | 31 | 28 | -1 | -7 | 81* | 1
COc1ccc(NC(=O)CN(C)CC(=O)Nc2ccccc2SC)cc1 | 18 | 51* | -3 | 4 | 24 | 17
CC(=O)/C=C(\C)N=Nc1c(O)[nH]c2ccccc12 | 8 | -18 | · | -22 | -3 | 24
O=C(Nc1cccc(S(=O)(=O)N2CCOCC2)c1)c1cnccn1 | 17 | -50 | 0 | 4 | -8 | -11
O=S(=O)(Nc1cc(Sc2cccc3cccnc23)c(O)c2ccccc12)c1ccccc1 | 68* | -13 | 2 | 14 | 9 | -7
Cc1ccc(C)n1-n1cnc2scc(-c3cccs3)c2c1=O | 13 | -82 | 2 | -15 | -1 | -28
SMILES | Mcl1 Noxa PPI | Mcl1-Bid inh | Bim-Mcl-1 | p47phox inh | 14-3-3 Bad inh | Calpain2 inh
COc1cc(OC)c2ccc(=O)oc2c1C(CCN1CCN(c2ccccc2)CC1)c1ccc(N(C)C)cc1 (stereo unspecified) | 5 | -135 | · | 94* | -1 | -7
COc1ccc(/C(C)=N/Nc2cccc(C(=O)O)c2)cc1OC | 15 | -14 | 0 | -2 | -1 | -21
COc1ccc(CCNC(=O)C/C(C)=N/NC(=O)C2CCCCC2)cc1OC | -2 | -13 | -4 | -2 | 3 | -8
Cc1cc(NS(=O)(=O)c2ccc(Nc3nc(-c4sc(NC(=O)c5ccccc5)nc4C)cs3)cc2)no1 | 117* | -27 | 1 | -61 | 7 | 11
Cc1ccc(CN2CCc3c(OCC(=O)Nc4cc(C)ccc4C)cccc3C2=O)cc1 | -11 | -11 | -1 | -3 | 1 | 5
Cc1cc(-c2csc(NCc3ccccc3)n2)c(C)n1C | 69* | 4 | 2 | 18 | 98* | -75
Cc1c(Cc2ccccc2)c(=O)oc2cc(O)ccc12 | 10 | -18 | · | -13 | -3 | -296
CC(=O)Nc1ccc(-c2nc3c(C)cccc3[nH]2)cc1 | 13 | 12 | 0 | -15 | 72* | -57
C=CCn1c(SCC(=O)NCCOC)nnc1-c1cc2c(s1)CCC(CC)C2 (stereo unspecified) | -7 | -7 | -3 | 1 | 9 | -5
COc1ccc(/C=N/NC(=O)c2ccc(COc3cccc4cccnc34)cc2)cc1OC | 43 | -24 | 1 | 3 | -10 | -99
Cc1ccc(C)c(NS(=O)(=O)c2c(C)ccc3nsnc23)c1 | 4 | 7 | 1 | -13 | -7 | -15
O=[N+]([O-])c1ccc(O)c(/C=N/Nc2ccc(Cl)nn2)c1 | 79* | -4 | 1 | -6 | -12 | 8
CC(C)Oc1ccc(C(=O)Nc2ccc(N3CCCC3)cc2)cc1 | 50 | -13 | -6 | 34* | 13 | 11
O=C(c1ccc(-c2ccccc2)cc1)N1CCC(C(=O)N2CCCC2)CC1 | -1 | -9 | 0 | -8 | 4 | -37
Cc1cc(C)c2cc3c(N)c(C(=O)Nc4c(C)[nH]c(=O)[nH]c4=O)sc3nc2c1 | 54* | -28 | -24 | -51 | 33 | -74
Cc1cc(C)n(CCc2nc(-c3ccco3)cs2)n1 | 53* | -33 | -20 | -20 | -11 | -125
O=C(CNCCc1ccccc1)N1CCc2ccccc2C1 | 2 | 9 | -4 | -6 | -12 | -17
Cc1ccc(-n2cccc2/C=C2\C(=N)N3N=C(c4ccco4)SC3=NC2=O)cc1 | 94* | 79* | -3 | -81 | 74* | -35
CC1=C(C(=O)N2CCOCC2)C(c2ccccc2F)NC(=O)N1 (stereo unspecified) | 4 | -15 | 1 | -3 | -2 | 2
O=C1CCCC(O)=C1N=Nc1ccc(C(=O)O)cc1 | 54* | -48 | · | 32* | 51 | -20
Cc1ccn2c(-c3n[nH]c(=S)n3C)c(C)nc2c1 | 54* | -52 | -4 | 13 | 3 | -11
